Only some compounds are listed: those with a hit (about 4.1% of all), similar ones and a draw of the others.
ALR H2O2 inh: human ALR oxidase inhibition via reduced H2O2; AID 485317; P55789; inhibition, % (test concentration not listed); purified ALR, DTT oxidation, H2O2 HRP-luminol luminescence; 290,000 compounds, 3.8% hits;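 active = mean replicate inhibition above about 79%, with every replicate also reaching it, limit read from the data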
Target sequence (P55789 whole entry, looked up): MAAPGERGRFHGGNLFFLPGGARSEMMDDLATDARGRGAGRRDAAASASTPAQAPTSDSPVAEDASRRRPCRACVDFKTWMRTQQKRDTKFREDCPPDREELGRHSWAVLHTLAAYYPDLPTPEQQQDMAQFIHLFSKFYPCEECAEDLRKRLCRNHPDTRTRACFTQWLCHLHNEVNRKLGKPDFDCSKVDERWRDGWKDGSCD
CaV13 ICDI inh: Disruptors of the CACNA1D IQ motif to Ca2+-dependent inactivation inhibitor domain association, primary screening, Förster resonance energy transfer in intact living … | HEK cells, CFP/YFP FRET ICDI-IQ, plate reader, 10 min; percent FRET-ratio fall versus neutral wells | inhibition, % at 12.3 µM | 340,000 compounds, 0.098% hits | AID 743397;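 active = mean replicate inhibition of at least 30% and at least 1% of replicates passing that level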;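 also: 0% = median of the neutral control wells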
PolyA inhibitor: inhibitors of polyadenylation in S. cerevisiae | S. cerevisiae SKY197-pL101 polyadenylation reporter, beta-gal luminescence; efflux-impaired pdr1/pdr3 knockout yeast; score 100 = 6 SD above DMSO | activity score, % at 12 µM | 300,000 compounds, 0.02% hits | AID 1875;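 active = lowest replicate activity score at least 50, where 100 means six control SD above control mean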;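 also: yeast exposed to compound for 9 h at 30 °C; higher score means more reporter readthrough which indicates perturbed polyadenylation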
IDE cell inh: cellular human IDE inhibition | HEK cells, FAbetaB cleavage, fluorescence polarization | 320,000 compounds, 0.41% hits | inhibition, % at 5.59 µM;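 active = percent inhibition above the average of all tested compounds plus 3 SD, set per screening campaign, cut at about 16% in these data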;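 also: IDE supplied by intact live HEK cells; FP after avidin binding of uncleaved biotin substrate so inhibition keeps polarization high; 0% = DMSO wells and 100% = 60 µM reference IDE inhibitor Ii1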
M18AAP inhibitor: blocks P. falciparum M18 aspartyl aminopeptidase. recombinant PfM18AAP, H-Glu-NHMec fluorogenic cleavage. inhibition, % at 7.35 µM. 290,000 compounds, 1.2% hits. AID 1822;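 active = inhibition above the campaign mean inhibition over all tested compounds plus 3 SD, cut at about 28% in these data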;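 also: 0% = plate median of test compound wells and 100% = 2 mM ZnCl2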
IDE cell activ: IDE (human) activation, cell-based; P14735; HEK cells, FAbeta-B cleavage, fluorescence polarization; 0% vehicle, 100% cell-free pure enzyme wells; activation, % at 5.96 µM; 340,000 compounds, 0.073% hits;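 active = activation above the mean of all tested compounds plus 3 SD, set per screening campaign, cut at about 17% in these data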
An asterisk follows results filed as active.

What do the screens show for `COc1ccc(NC(=S)N2CCN(c3ccccc3)CC2)c(OC)c1`?
ALR H2O2 inh: 48; CaV13 ICDI inh: -21; PolyA inhibitor: inconclusive; IDE cell inh: -1; M18AAP inhibitor: 1; IDE cell activ: 7

How did O=C(CCCO)NNc1c2ccccc2nc2ccccc12 do in these assays?
ALR H2O2 inh: 99*; CaV13 ICDI inh: 2; PolyA inhibitor: 9; IDE cell inh: 0; M18AAP inhibitor: -3; IDE cell activ: 5

What do the screens show for `CN1CCCC(C)(C(=O)Nc2ccc3scnc3c2)C1` (stereo unspecified)?
CaV13 ICDI inh: -4

How did O=C(c1ccccc1F)N1CCN=C1SCc1cccnc1 do in these assays?
ALR H2O2 inh: 100*; CaV13 ICDI inh: -7; PolyA inhibitor: 7; IDE cell inh: 2; M18AAP inhibitor: -1; IDE cell activ: -1

What do the screens show for `COC(=O)C1=C2SC(C)C(=O)N2C(N)=C(C#N)C1c1ccc(OC)c(OC)c1` (stereo unspecified)?
ALR H2O2 inh: 15; PolyA inhibitor: -14; IDE cell inh: 2; M18AAP inhibitor: 30*; IDE cell activ: -7

Results for COc1ccc(C2c3cc(OC)c(OC)cc3CCN2C(=O)c2ccccc2Br)cc1OC (stereo unspecified) ?
ALR H2O2 inh: 5; CaV13 ICDI inh: -4; PolyA inhibitor: 0; IDE cell inh: 6; M18AAP inhibitor: 4; IDE cell activ: -2

How did COc1ccc(N=c2scc(-c3ccc(S(=O)(=O)N4CCOCC4)cc3)n2CCCO)cc1 do in these assays?
M18AAP inhibitor: 3

Results for Cc1csc(NC(=O)c2oc3ccccc3c2C)n1 ?
ALR H2O2 inh: 5; CaV13 ICDI inh: -12; PolyA inhibitor: -18; IDE cell inh: -7; IDE cell activ: 0

Results for CCO[C@H]1OC(C(=O)NC2CC2)=C[C@@H](c2ccccc2)[C@@H]1CCCO ?
ALR H2O2 inh: 11; CaV13 ICDI inh: -3; PolyA inhibitor: 16; IDE cell inh: -1; IDE cell activ: 3

Results for CCC(=O)N1CCCC(C)(C(=O)Nc2ccc(OC)c(F)c2)C1 (stereo unspecified) ?
CaV13 ICDI inh: -4

What do the screens show for `Cc1occc1C(=O)NCCCCc1ccccc1`?
ALR H2O2 inh: 98*; CaV13 ICDI inh: -4; PolyA inhibitor: -2; IDE cell inh: -4; M18AAP inhibitor: 4; IDE cell activ: 1

Results for CCN(CCO)c1ccc(N=Nc2cc(C)[nH]n2)cc1 ?
ALR H2O2 inh: 84*; CaV13 ICDI inh: -5; PolyA inhibitor: -3; IDE cell inh: -1; M18AAP inhibitor: 5; IDE cell activ: 0

How did O=C(N[C@H](C(=O)N1CCC[C@H]1C(=O)NCCc1ccccc1Cl)c1ccccc1)C1CC1 do in these assays?
CaV13 ICDI inh: -9

How did COc1ccccc1N1CCN(C(=O)c2ccc3[nH]c4c(c3c2)CC(C)CC4)CC1 (stereo unspecified) do in these assays?
ALR H2O2 inh: -7; CaV13 ICDI inh: -4; PolyA inhibitor: 14; IDE cell inh: 0; M18AAP inhibitor: -2; IDE cell activ: -2

What do the screens show for `COc1ccccc1NCCC(=O)OCC(=O)NC1CC1`?
ALR H2O2 inh: 99*; CaV13 ICDI inh: -5; PolyA inhibitor: 3; IDE cell inh: 4; M18AAP inhibitor: 6; IDE cell activ: -4

What do the screens show for `Cc1c(C)n(Cc2ccc(F)cc2)c2ccc(C(=O)NCCN3CCOCC3)cc12`?
ALR H2O2 inh: 8; CaV13 ICDI inh: -6; PolyA inhibitor: -8; IDE cell inh: 8; M18AAP inhibitor: 2; IDE cell activ: 5

How did N#C/C(=C\c1ccco1)C(=O)Nc1cccc2ncccc12 do in these assays?
ALR H2O2 inh: -8; CaV13 ICDI inh: 41*; PolyA inhibitor: 1; IDE cell inh: -2; M18AAP inhibitor: 10; IDE cell activ: 4

How did CCCCNC(=O)NNC(=O)c1ccoc1C do in these assays?
ALR H2O2 inh: -2; PolyA inhibitor: 4; IDE cell inh: 3; M18AAP inhibitor: 26; IDE cell activ: -5

Results for COc1ccc(Cn2c(C)nnc2-c2cnn(C)c2N)cc1 ?
ALR H2O2 inh: -18; CaV13 ICDI inh: 6; PolyA inhibitor: 0; IDE cell inh: -1; M18AAP inhibitor: 1; IDE cell activ: 0

How did O=C(COC(=O)Cc1n[nH]c(=O)c2ccccc12)NNC(=O)c1ccc(Cl)cc1 do in these assays?
ALR H2O2 inh: -2; CaV13 ICDI inh: -7; IDE cell inh: -5; IDE cell activ: 3

How did COCCCNC(=S)NNC(=O)Cn1nc(C)c(Br)c1C do in these assays?
ALR H2O2 inh: 51; CaV13 ICDI inh: -2; PolyA inhibitor: 7; IDE cell inh: -3; M18AAP inhibitor: 30*; IDE cell activ: 0

What do the screens show for `COC(=O)c1ccc(COc2ccc(/C=N/O)cc2)o1`?
ALR H2O2 inh: 98*; CaV13 ICDI inh: 11; PolyA inhibitor: -1; IDE cell inh: 1; M18AAP inhibitor: -11; IDE cell activ: 0

Results for CCCCN1C=C(C(C)=O)C(=O)CC1 ?
CaV13 ICDI inh: -10; IDE cell activ: 2

What do the screens show for `CCCCNC(=S)NNC(=O)c1c(C)nc2ccccn12`?
ALR H2O2 inh: 34; CaV13 ICDI inh: -2; PolyA inhibitor: 8; IDE cell inh: -3; M18AAP inhibitor: 38*; IDE cell activ: 0

How did O=C(N/C(=C\c1ccc(Br)cc1)C(=O)N1CCCC1)c1ccccc1F do in these assays?
CaV13 ICDI inh: 4; PolyA inhibitor: -18; IDE cell inh: -1; M18AAP inhibitor: -16; IDE cell activ: 6

How did O=C(Nc1nnc(C2=COCCO2)o1)c1ccc(S(=O)(=O)N2CCCC2)cc1 do in these assays?
ALR H2O2 inh: 2; CaV13 ICDI inh: -5; PolyA inhibitor: 2; IDE cell inh: 2; M18AAP inhibitor: 4; IDE cell activ: 2

What do the screens show for `COc1cc(C(=O)Nc2ccc(N(C)C)cc2)cc(OC)c1OC`?
ALR H2O2 inh: 99*; PolyA inhibitor: -4; IDE cell inh: 1; M18AAP inhibitor: -15; IDE cell activ: -3

What do the screens show for `CC1CC2(CC(C)(C(=O)CSc3nc4ccccc4s3)OC2=O)C(=O)O1` (stereo unspecified)?
ALR H2O2 inh: 98*; CaV13 ICDI inh: -6; PolyA inhibitor: 10; IDE cell inh: 0; M18AAP inhibitor: 0; IDE cell activ: 2
